Activity calls are given as the source filed them.

This assay can be described thus: A549 lung cancer cell viability effects, profiling panel, resazurin fluorescence, 24 h, PK04 Diversity Set (AID 1171). Further: test concentration not given here. Particulars: higher = more signal, called active from +8 up or from −8 down. For orientation: Alamar Blue is a resazurin reagent that responds to reducing activity.
Take `CCCC[C@@H](O)C1=C(COC)Cn2c(=O)n(-c3ccccc3)c(=O)n2[C@H]1CO`: the z-score was -0.783 (inactive).
In the case of `CCN(CC)c1ccc(N2CC=CC34O[C@@H]5C=CCOC(=O)[C@@H]5[C@H]3C(=O)N(CCCO)[C@@H]4C2=O)cc1` (stereo not given in full), the z-score was -0.481 (inactive).
For the molecule `COCCOC(=O)N1C(=O)[C@@]2(c3cc(C#CCC(C(=O)OC)C(=O)OC)ccc31)[C@H](c1ccc(OCCO)cc1)N1[C@H](c3ccccc3)[C@H](c3ccccc3)OC(=O)[C@H]1[C@@H]2C(=O)N1CCCCCCC1`, the z-score was 0.78 (inactive).
For the molecule `CCOC(=O)C1=CC[C@@H](c2ccc(F)cc2)N(S(=O)(=O)c2ccc(C)cc2)[C@H]1c1ccc([N+](=O)[O-])cc1`, the z-score was 1.8 (inactive).
With `COC(=O)c1c(CC[C@@H](CO)NC(=O)N[C@@H](Cc2ccccc2)Cn2cc(-c3cncn3C)nn2)oc(C(C)=O)c1C(=O)OC`, the z-score is -0.208 (inactive).
`O=C(NCCO)C1=C[C@H](Oc2ccccc2I)[C@@H](O)[C@H](NCc2ccc(F)cc2)C1`: the z-score is -1.45 (inactive).
The result for `CCCCN1CC=CC23O[C@@H]4/C=C\CCC(C)OC(=O)C4[C@H]2C(=O)N(C(C)CO)[C@@H]3C1=O` (stereo not given in full) reads -0.016 (inactive); that for `CC(C)C[C@@H]1NC(=O)C([C@@H](C)OCc2ccccc2)NC(=O)[C@@]23C(=O)N[C@@H](Cc4ccccc4)C2[C@H](C)[C@@]2(C)O[C@H]2C3/C=C/CC/C=C/CNC1=O` (stereo not given in full), -0.785 (inactive).
Regarding `COCCOC(=O)N1C(=O)[C@@]2(c3cc(C#CCCO)ccc31)[C@H](C(=O)N1CCc3cc(OC)c(OC)cc3C1)[C@H]1C(=O)O[C@H](c3ccccc3)[C@H](c3ccccc3)N1[C@@H]2c1ccccc1OCCO`, the z-score was 0.456 (inactive).
Take `COc1ccc([Si](C)(C)[C@H]2[C@H](CC(=O)N3Cc4ccccc4C[C@H]3CO)O[C@@]3(C(=O)N(Cc4cccc(N5C(=O)c6cccc7cccc5c67)c4)c4ccccc43)[C@@H]2C)cc1`: the z-score was -1.02 (inactive).
The same measure for `CN1C(=O)C2C(C1=O)C1C=C(c3ccc(CO)cc3)C2C(c2cccs2)N1C` (stereo not given): -0.173 (inactive); for `CC(C)CNC(=O)[C@@]1(C)c2ccccc2C(=O)N(Cc2cc(F)cc(C(F)(F)F)c2)[C@H]1c1ccc(CO)cc1`: 0.906 (inactive); for `COc1ccc([Si](C)(C)[C@H]2[C@H](CCO)O[C@@]3(C(=O)N(Cc4ccc(N5CCOC5=O)cc4)c4ccccc43)[C@@H]2C)cc1`: -1.54 (inactive).
Regarding `CCCC=C(CCC)[C@@H](NC(=O)c1ccco1)c1ccc(C(=O)OC)cc1`, the z-score is 6.91 (inactive).
The result for `CO[C@H]1O[C@H](CO)[C@@H](OC(=O)Nc2ccc(C(F)(F)F)cc2)[C@H](OC(=O)Nc2ccccc2-c2ccccc2)[C@@H]1OC(=O)Nc1ccccc1-c1ccccc1` reads -1.35 (inactive).
Turning to `CC[C@H](C)C(=O)O[C@H]1CC[C@]2(C)C3=C(CCC2C1(C)C)[C@]1(C)CC[C@H]([C@H](C)CCCC(C)C)[C@@]1(C)CC3` (stereo not given in full), the z-score is 0.809 (inactive).
`COCCn1c(C(=O)N2CCCC2)cc2c1C[C@H]1CN(C(=O)c3ccccc3)[C@@](Cc3ccccc3)(C(=O)OC)[C@@H]21`: the z-score was -0.0413 (inactive).
The result for `C[C@]1(C(=O)NCC(F)(F)F)c2ccccc2C(=O)N(Cc2ccc(OC(F)(F)F)cc2)[C@H]1c1ccc(CO)cc1` reads 0.0382 (inactive).
As to `CN(C)CCCNC(=O)[C@@H]1c2ccccc2C(=O)N(C2Cc3ccccc3C2)[C@H]1c1ccc(CO)cc1`, the z-score was 0.267 (inactive).
With `Cc1c(NC(=O)/C(C#N)=C/c2ccc(Cl)cc2)c(=O)n(-c2ccccc2)n1C`, the z-score is -0.354 (inactive).
Take `C=CCC(OC(C)=O)[C@@H]1[C@@H](N(Cc2ccc(-c3ccccc3)cc2)C(=O)c2cccc3ccccc23)c2cc(OCCCO)ccc2N1C(=O)c1ccc2ccccc2c1` (stereo not given in full): the z-score is -0.725 (inactive).
The same measure for `COCCOC(=O)N1C(=O)[C@@]2(c3ccccc31)[C@H](c1ccc(OCCO)cc1)N1[C@H](c3ccccc3)[C@H](c3ccccc3)OC(=O)[C@H]1[C@@H]2C(=O)N1CCN(c2ncccn2)CC1`: 0.345 (inactive); for `C=C(/C(=C/C[C@@H](OC(C)=O)c1ccccc1OCCO)c1cc(C(=O)OC)ccc1OC)C(C)C`: 0.583 (inactive); for `CCCC[C@H]1OB(O)C[C@H]2C1=C(COC)C[C@H]1C(=O)C=CC(=O)[C@H]12`: -0.347 (inactive).
Regarding `COc1ccc(NC(=O)O[C@H]2[C@H](OC(=O)Nc3ccc4c(c3)OCO4)[C@H](OC(=O)Nc3ccc4c(c3)OCO4)[C@@H](OC)O[C@@H]2CO)cc1`, the z-score is -0.339 (inactive).
With `C=CCN1C(=O)[C@]2(O[C@H](CCO)[C@@H]([Si](C)(C)c3ccc(OC)cc3)[C@@H]2C)c2ccccc21`, the z-score was -1.83 (inactive).
The result for `COC(=O)[C@]1(CO)N=C(c2ccc(OCCCO)cc2)O[C@@H]1c1ccccc1CN=[N+]=[N-]` reads -0.49 (inactive); that for `COc1cccc(OC)c1C(=O)O[C@H]1[C@@H]2OC(=O)[C@H](Cc3cccc(Br)c3)C/C=C/C[C@@H](Cc3cccc(Br)c3)C(=O)O[C@H]2[C@@H](OC)O[C@@H]1CO`, -0.952 (inactive); that for `COCCOC(=O)N1C(=O)[C@@]2(c3cc(C#CC4(O)CCCCCC4)ccc31)[C@H](C(=O)NC[C@H](O)c1ccccc1)[C@H]1C(=O)O[C@H](c3ccccc3)[C@H](c3ccccc3)N1[C@@H]2c1ccc(O)cc1`, 1.63 (inactive).
In the case of `O=C1C2C=CC(C(O)c3ccc([N+](=O)[O-])cc3)N(Nc3ccccc3)C2C(=O)N1c1ccccc1` (stereo not given), the z-score was -0.0448 (inactive).
As for `C=C(CCCC)C(=O)CC[C@H](OC(C)=O)c1ccccc1OCCO`, the z-score was -1.24 (inactive).
As for `C=C(COC)/C(=C/C[C@H](OC(=O)c1ccncc1)c1ccc(OCCO)cc1)c1cc(C(=O)OC)ccc1OC`, the z-score is 1.29 (inactive).
As to `COC(=O)[C@@]1(Cc2ccc(OC)cc2)[C@@H]2[C@@H](CC(=O)[C@H]2CC(=O)C(=O)N2CCCC2)CN1C(=O)c1ccccc1`, the z-score is -0.189 (inactive).
Take `CCOC(=O)C[C@H]1[C@H](OC(=O)c2ccc(-c3ccccc3)cc2)[C@@H](NC(=O)CC(C)C)c2cc(OCCCO)ccc2N1C(=O)Cc1ccc(OC)cc1`: the z-score is 0.207 (inactive).
With `C=CCN1C(=O)[C@]2(O[C@H](CCn3cc([C@H](O)c4ccccc4)nn3)[C@@H]([Si](C)(C)c3ccc(OC)cc3)[C@@H]2C)c2cc(N3C(=O)c4cccc5cccc3c45)ccc21`, the z-score is -1.7 (inactive).

For the origin of these results see PubChem BioAssay.
